Experimental data taken from PubChem BioAssay (NCATS).
Several values for one entry are separate records, joined by “and”; a condition that tells them apart may be missing. Equal values may be shown once. Results filed as inconclusive are left out. Activity calls are given as the source filed them. Calls follow the shape of the dose curve; as a rule, active = well fitted inhibition curve with a large enough effect; inconclusive = small, poorly fitted or top-dose-only effect; inactive = flat fitted curve, though single readings scatter.

These compounds were tested on CRL-7250 (assay: Cytotoxic Profiling of Annotated Libraries Using Quantitative High-Throughput Screening (AID 1296008; also: nearly all actives have a fitted effect of over 60% in size)). Conditions: Five cell lines viability, CellTiter-Glo ATP luminescence, 48-72 h; max response: hits give low values.
In short: (§1)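 Cytotoxicity was measured as CellTiter-Glo ATP luminescence, read after 10 min at room temperature. Compound treatment of the cells lasted 48 or 72 hr at 37 degrees Celsius in a qHTS format.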
% is scaled to controls: 0 for no effect and ±100 for the full control effect; potency is read from the fitted curve at half-maximal effect.

Row | SMILES | Potency | max response | outcome
1 | C[C@@H]1C[C@@H]([C@H](O)CC2CC(=O)NC(=O)C2)C(=O)[C@@H](C)C1 | 1.33 µM (active) and 833 nM (active) |  | 
2 | CCC1(c2cccc(O)c2)CCCCN(C)C1 (centres undefined) |  | -9.91% (inactive) | 
3 | CCCOC(=O)Cc1ccc(OCC(=O)N(CC)CC)c(OC)c1 |  | -7.4% (inactive) | 
4 | CCC(=O)C(CCN(C)C)(c1ccccc1)c1ccccc1 |  | -11.9% (inactive) | 
5 | C1CN2CCC1CC2 |  | -5.27% (inactive) | 
6 | CCOP(=S)(OCC)O/N=C(\C#N)c1ccccc1 |  | -6.28% (inactive) | 
7 | C[C@]12CC[C@H]3[C@@H](CCC4=CC(=O)CC[C@@H]43)[C@@H]1CC[C@@H]2O |  | -5% (inactive) | 
8 | CCc1ccc(C2CCNCC2)cc1 |  |  | inactive
9 | CCC(=O)OC1(c2ccccc2)CCN(C)CC1 |  | -2.3% (inactive) | 
10 | Sc1ccccc1Cl |  | 1.34% (inactive) | 
11 | CC(C(O)c1ccccc1)N(C)C/C=C/c1ccccc1 (centres undefined) |  | -8.13% (inactive) | 
12 | CCO[C@H]1O[C@@H]2OC3(C)CC[C@H]4[C@H](C)CC[C@@H]([C@H]1C)[C@@]24OO3 |  | 3.38% (inactive) | 
13 | CCN1CCCC1CNC(=O)C(O)(c1ccccc1)c1ccccc1 (centres undefined) |  | -23.4% (inactive) | 
14 | COc1cc(N)c(Cl)cc1C(=O)NC1CN2CCC1CC2 (centres undefined) |  | -0.63% (inactive) | 
15 | O=c1[nH]c2cc(Cl)ccc2n1C1CCNCC1 |  |  | inactive
16 | COC(=O)C1=CCCN(C)C1 |  | -3.77% (inactive) | inactive
17 | Cc1ccc([N+](=O)[O-])[c]2c1[O][Hg]2 | 1.5 µM (active) |  | 
18 | C[C@H]1CNCCc2ccc(Cl)cc21 |  |  | inactive
19 | CN(C)CCc1c[nH]c2ccccc12 |  | 2.04% (inactive) | 

Row | SMILES | Potency | max response | outcome
20 | CN(C)CCc1c[nH]c2ccc(O)cc12 |  | 4.21% (inactive) | 
21 | CNC(C)Cc1ccc2c(c1)OCO2 (centres undefined) |  | 4.98% (inactive) | 
22 | O=C1CN2CCOC2(c2ccccc2Cl)c2cc(Cl)ccc2N1 (centres undefined) |  |  | inactive
23 | C[C@@H]1CN(C2CCC(C#N)(c3ccc(F)cc3)CC2)CC[C@]1(C(=O)O)c1ccccc1 (some centres undefined) |  |  | inactive
24 | CCCCC1C(=O)NC(=O)N(C2CCCCC2)C1=O (centres undefined) |  | -13.7% (inactive) | 
25 | ClCCCN1CCN(c2cccc(Cl)c2)CC1 |  |  | inactive
26 | O=C(CCCCl)c1ccc(F)cc1 |  | 0.989% (inactive) | 
27 | C[C@@H]1CC[C@H]2[C@@H](C)C(=O)O[C@@H]3O[C@@]4(C)CC[C@@H]1[C@]32OO4 |  | -4.21% (inactive) | 
28 | COP(=S)(OC)Oc1ccc(S(N)(=O)=O)cc1 |  |  | inactive
29 | C[N+]1(C)[C@@H]2CC[C@H]1CC(OC(=O)C(CO)c1ccccc1)C2 (some centres undefined) |  |  | inactive
30 | CN(C)C(=O)Oc1cc(OC(=O)N(C)C)cc(C(O)CNC(C)(C)C)c1 (centres undefined) |  | -6.2% (inactive) | 
31 | ClCc1cccc(Cl)c1 |  | -10.5% (inactive) | 
32 | CC(Cc1ccc2c(c1)OCO2)NO (centres undefined) |  | -0.759% (inactive) | 
33 | CCOC(=O)C1(c2ccccc2)CCN(CCc2ccc(N)cc2)CC1 |  | -7.28% (inactive) | 
34 | CCC1(c2cnc[nH]2)Cc2ccccc2C1 |  | -7.94% (inactive) | 
35 | CC(CC(C(N)=O)(c1ccccc1)c1ccccc1)N(C)C (centres undefined) |  | -1.58% (inactive) | 
36 | C=CCN1CC[C@]23CCCC[C@H]2[C@H]1Cc1ccc(O)cc13 |  | 1.58% (inactive) | 
37 | O=C(O)CCCCCCNC1c2ccccc2CCc2ccccc21 |  | -2% (inactive) | 

Each compound was assayed on HEK293 in the same assay as above. Conditions: Five cell lines viability, CellTiter-Glo ATP luminescence, 48-72 h; max response: hits give low values.
In short: as §1

Row | SMILES | Potency | max response | outcome
38 | C[C@@H]1C[C@@H]([C@H](O)CC2CC(=O)NC(=O)C2)C(=O)[C@@H](C)C1 | 0.469 µM (active) |  | 
39 | CCC1(c2cccc(O)c2)CCCCN(C)C1 (centres undefined) |  | -2.39% (inactive) | 
40 | CCCOC(=O)Cc1ccc(OCC(=O)N(CC)CC)c(OC)c1 |  | -10.1% (inactive) | 
41 | CCC(=O)C(CCN(C)C)(c1ccccc1)c1ccccc1 |  | -18.5% (inactive) | 
42 | C1CN2CCC1CC2 |  | 1.2% (inactive) | 
43 | CCOP(=S)(OCC)O/N=C(\C#N)c1ccccc1 |  |  | inactive
44 | C[C@]12CC[C@H]3[C@@H](CCC4=CC(=O)CC[C@@H]43)[C@@H]1CC[C@@H]2O |  | 0.616% (inactive) | 
45 | CCc1ccc(C2CCNCC2)cc1 |  | -21.3% (inactive) | 
46 | CCC(=O)OC1(c2ccccc2)CCN(C)CC1 |  | -12.2% (inactive) | 
47 | Sc1ccccc1Cl |  | -0.79% (inactive) | 
48 | CC(C(O)c1ccccc1)N(C)C/C=C/c1ccccc1 (centres undefined) |  | -9.94% (inactive) | 
49 | CCO[C@H]1O[C@@H]2OC3(C)CC[C@H]4[C@H](C)CC[C@@H]([C@H]1C)[C@@]24OO3 | 5.96 µM (active) |  | 
50 | CCN1CCCC1CNC(=O)C(O)(c1ccccc1)c1ccccc1 (centres undefined) |  |  | inactive
51 | COc1cc(N)c(Cl)cc1C(=O)NC1CN2CCC1CC2 (centres undefined) |  | -0.75% (inactive) | 
52 | O=c1[nH]c2cc(Cl)ccc2n1C1CCNCC1 |  | -8.77% (inactive) | 
53 | Cc1ccc([N+](=O)[O-])[c]2c1[O][Hg]2 | 1.06 µM (active) |  | 
54 | C[C@H]1CNCCc2ccc(Cl)cc21 |  |  | inactive
55 | CN(C)CCc1c[nH]c2ccccc12 |  | -13.9% (inactive) | 

Row | SMILES | Potency | max response | outcome
56 | CN(C)CCc1c[nH]c2ccc(O)cc12 |  | -2.05% (inactive) | 
57 | CNC(C)Cc1ccc2c(c1)OCO2 (centres undefined) |  | -3.37% (inactive) | 
58 | O=C1CN2CCOC2(c2ccccc2Cl)c2cc(Cl)ccc2N1 (centres undefined) |  | -3.36% (inactive) | 
59 | C[C@@H]1CN(C2CCC(C#N)(c3ccc(F)cc3)CC2)CC[C@]1(C(=O)O)c1ccccc1 (some centres undefined) |  | -6.67% (inactive) | 
60 | CCCCC1C(=O)NC(=O)N(C2CCCCC2)C1=O (centres undefined) |  | 0.515% (inactive) | 
61 | ClCCCN1CCN(c2cccc(Cl)c2)CC1 |  |  | inactive
62 | O=C(CCCCl)c1ccc(F)cc1 |  |  | inactive
63 | C[C@@H]1CC[C@H]2[C@@H](C)C(=O)O[C@@H]3O[C@@]4(C)CC[C@@H]1[C@]32OO4 | 2.37 µM (active) |  | 
64 | COP(=S)(OC)Oc1ccc(S(N)(=O)=O)cc1 |  | -8.17% (inactive) | 
65 | C[N+]1(C)[C@@H]2CC[C@H]1CC(OC(=O)C(CO)c1ccccc1)C2 (some centres undefined) |  |  | inactive
66 | CN(C)C(=O)Oc1cc(OC(=O)N(C)C)cc(C(O)CNC(C)(C)C)c1 (centres undefined) |  | -17.2% (inactive) | 
67 | ClCc1cccc(Cl)c1 |  | -1.26% (inactive) | 
68 | CC(Cc1ccc2c(c1)OCO2)NO (centres undefined) |  | -1.22% (inactive) | 
69 | CCOC(=O)C1(c2ccccc2)CCN(CCc2ccc(N)cc2)CC1 |  | -24.8% (inactive) | 
70 | CCC1(c2cnc[nH]2)Cc2ccccc2C1 |  | -9.84% (inactive) | 
71 | CC(CC(C(N)=O)(c1ccccc1)c1ccccc1)N(C)C (centres undefined) |  |  | inactive
72 | C=CCN1CC[C@]23CCCC[C@H]2[C@H]1Cc1ccc(O)cc13 |  | -6.38% (inactive) | 
73 | O=C(O)CCCCCCNC1c2ccccc2CCc2ccccc21 |  | 2.21% (inactive) | 
